This passage reports binding signal results from publication PMC10668032, “Altered binding affinity of SIX1-Q177R correlates with enhanced WNT5A and WNT pathway effector expression in Wilms tumor”.

In all, about 33,000 sequences were measured (“e-score”: median about -0.05, highest 2% from about 0.38 on). For the sample, the highest values were picked, then their nearest neighbours and some sequences at random.

This test deals with T1, SIX1-Q177R homeodomain (human, UniProt Q15475 108-198, Q177R).
T1 sequence: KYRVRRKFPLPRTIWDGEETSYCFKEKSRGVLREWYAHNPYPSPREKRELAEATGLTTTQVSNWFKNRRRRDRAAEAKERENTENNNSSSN
Nature of the test: universal protein binding microarray; Universal all-10-mer PBM (8x60K, AMADID 030236), 300 nM GST-tagged protein, Alexa Fluor 488 anti-GST; buffer, salt, pH and temperature not stated (as in Berger); high values mean tight binding. The following applies: protein: ivt; tags: N-terminal GST; dsDNA, one strand shown. In short, it runs like this: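 Duplicate protein binding microarrays (universal 'all 10-mer', 8×60K format) were incubated with GST-tagged homeodomains at 300 nM final concentration. Binding was quantified as 8-mer E-scores with the Universal PBM Analysis Suite.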
On to CGAGTACA, for which the binding signal was found to be 0.28 ± 0.0111 E-score.
The result for GGGTACAA reads 0.17 ± 0.0208 E-score; that for GCAGACAC, 0.352 ± 0.0222 E-score.
The result for ACCGGACA reads 0.245 ± 0.00259 E-score; that for CTAGTACA, 0.245 ± 0.0089 E-score.
The result for CGTGTTAC reads 0.408 ± 0.00576 E-score.
For the sequence GGAGTGTA, the binding signal worked out at 0.417 ± 0.0148 E-score.
The result for GCTACACC reads 0.473 ± 0.00658 E-score; that for CACTAAAG, 0.185 ± 0.042 E-score; that for CTATTACA, 0.215 ± 0.023 E-score.
The result for CACCGGGG reads 0.256 ± 0.0427 E-score; that for CAATACAC, 0.371 ± 0.0193 E-score; that for ACCACTGG, 0.153 ± 0.00392 E-score.
As to ACCTCGGG, the binding signal came to 0.273 ± 0.0151 E-score.
As for GTGTCACA, the binding signal turned out to be 0.462 ± 0.00507 E-score.
Consider CCCTCGGA, for which the binding signal was 0.19 ± 0.012 E-score.
Consider CTCCGACA, for which the binding signal was 0.175 ± 0.075 E-score.
To CCGGTGTA belongs 0.4859 ± 0.00134 E-score; to CACACGAC, 0.237 ± 0.00357 E-score; to AACACCCG, 0.466 E-score.
Regarding GACGCCGC, the binding signal was determined as 0.151 ± 0.0247 E-score.
Take CTACACCA: the binding signal is 0.4741 ± 0.00151 E-score.
Regarding CCCCATGC, the binding signal is 0.201 ± 0.0118 E-score.
The result for ACCCCCTA reads 0.337 ± 0.0127 E-score; that for CCACACGA, 0.234 ± 0.0111 E-score; that for CCGAGCAC, 0.178 ± 0.0032 E-score.
Take GATTACCC: the binding signal was 0.175 ± 0.0203 E-score.
Consider CGCATACA, for which the binding signal is 0.185 ± 0.00496 E-score.
As to AGACACGG, the binding signal worked out at 0.377 ± 0.019 E-score.
As for ACCGACTC, the binding signal turned out to be 0.204 ± 0.0477 E-score.
With GACGATAC, the binding signal stood at 0.205 ± 0.0214 E-score.
Regarding AGCACCGC, the binding signal was 0.288 ± 0.023 E-score.
As for AAACACCA, the binding signal turned out to be 0.454 ± 0.0052 E-score.
TCGGTGCA: the binding signal was determined as 0.232 ± 0.0114 E-score.
Turning to ATAATACA, the binding signal is 0.166 ± 0.023 E-score.
To GGGTGTGA belongs 0.429 ± 0.0152 E-score.
To GTGCTCTA belongs 0.221 ± 0.0342 E-score; to CCCCGCGG, 0.193 ± 0.0298 E-score; to AGTGTAGA, 0.369 ± 0.0196 E-score.
The result for GACTACAC reads 0.428 ± 0.0046 E-score; that for ACCCGGCT, 0.202 ± 0.0126 E-score; that for GCGGTACA, 0.305 ± 0.00496 E-score.
Take CACGGGCG: the binding signal came to 0.204 ± 0.0346 E-score.
The result for CCCACGGA reads 0.161 ± 0.00447 E-score; that for CTAACACA, 0.209 ± 0.00581 E-score.
To GACCCCGC belongs 0.248 ± 0.0275 E-score.
The result for GGGGTAAA reads 0.29 ± 0.0101 E-score; that for CACCCGTC, 0.338 ± 0.01 E-score.
On to ACTATACG, for which the binding signal was 0.178 ± 0.015 E-score.
In the case of CACCTGCA, the binding signal was 0.213 ± 0.0191 E-score.
The result for CACCCCGA reads 0.346 ± 0.0278 E-score; that for AACGGAGT, 0.152 ± 0.031 E-score; that for GCACCTCA, 0.162 ± 0.0144 E-score.
The result for CACGTGCG reads 0.171 ± 0.0176 E-score; that for CACTCGTA, 0.152 ± 0.0172 E-score; that for GTTTAAAC, 0.3445 ± 0.00099 E-score.
The result for ATTACACA reads 0.291 ± 0.00197 E-score; that for GACACGCC, 0.4444 ± 0.00225 E-score.
As to ATCGGTGC, the binding signal came out at 0.204 ± 0.0156 E-score.
Turning to GCACCCGC, the binding signal was found to be 0.227 ± 0.0318 E-score.
Turning to ACCCGCCG, the binding signal turned out to be 0.258 ± 0.00942 E-score.
The result for GGGTTACA reads 0.242 ± 0.0177 E-score; that for ATGTACAC, 0.435 ± 0.00667 E-score; that for AGGCGGTG, 0.2798 ± 0.00206 E-score.
The result for CACAGGTG reads 0.307 ± 0.0159 E-score; that for GAACGACA, 0.238 ± 0.0152 E-score.
Consider CATGATAC, for which the binding signal is 0.287 ± 0.0236 E-score.
For the sequence CGCCGCAC, the binding signal was determined as 0.151 ± 0.00857 E-score.
The result for CAGCGGGG reads 0.194 ± 0.00852 E-score; that for CCGTGTAA, 0.44 ± 0.0102 E-score; that for GAGTATCA, 0.228 ± 0.0455 E-score.
The result for GGATCCCC reads 0.298 ± 0.0202 E-score; that for CACCTTAC, 0.248 ± 0.036 E-score.
Consider CGACACTC, for which the binding signal was 0.437 ± 0.00883 E-score.
The result for AGTACACT reads 0.406 ± 0.0266 E-score.
Take CACCGGTG: the binding signal was 0.418 ± 0.0109 E-score.
Take ACCAGTGG: the binding signal came out at 0.189 ± 0.0039 E-score.
To TCGGGTAA belongs 0.194 ± 0.00451 E-score.
To CCCCTCAA belongs 0.161 ± 0.0276 E-score; to CGATACTA, 0.157 ± 0.00168 E-score; to CCGCCGTA, 0.164 ± 0.00253 E-score.
To AGAGTGTG belongs 0.247 ± 0.0115 E-score.
In the case of CAGACACC, the binding signal is 0.456 ± 0.0151 E-score.
The result for AGTTGCAC reads 0.208 ± 0.0144 E-score; that for GTTCCGGA, 0.175 ± 0.0199 E-score.
In the case of CAGCACAC, the binding signal was 0.269 ± 0.0132 E-score.
Consider AATACACC, for which the binding signal was 0.46 ± 0.00939 E-score.
